The text below walks through data of PubChem BioAssay (NCI).

Molecules are shown by their SMILES. Where “and” joins values, the source holds several entries; their conditions need not be identical. Equal values may be shown once. About 83,000 compounds went through this panel and 20% of them were active in at least one assay; those are over-represented in the sample as a whole.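 Note: values are percent growth. 100 is the growth of untreated cells, values between 100 and 0 indicate rising inhibition; between -100 and 0 indicates cell death.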 A number with no mark means an inactive call. Calls of active or inactive are those of the source. Rule for the calls: active = growth percent below 10; inactive = the rest.

Test systems include HCT-15 colon; HT29 colon; SNB-75 CNS; U251 CNS; PC-3 prostate; SK-MEL-5 melanoma; UACC-62 melanoma; LOX IMVI melanoma; SK-MEL-28 melanoma; SNB-19 CNS.
What all share (assay): NCI-60 one-dose screen, 48 h (100 = growth as untreated, 0 = no growth, -100 = all killed)
Holding throughout (conditions): 10 µM unless noted

Consider `NC(=S)N/N=C\c1nccc2c(C(F)(F)C(F)(F)C(F)(F)F)cccc12`, for which the growth is 28.2% in the experiment on HCT-15 colon; 8.84% (active) with HT29 colon; 20.2% in the experiment on SNB-75 CNS; -9.91% (active) in the experiment on U251 CNS; 9.51% (active) with PC-3 prostate; -54.7% (active) with SK-MEL-5 melanoma. Moreover, the values for the growth with UACC-62 melanoma, with LOX IMVI melanoma and with SK-MEL-28 melanoma were -39.8% (active), 4.13% (active) and 25.2%, respectively.
For the compound `CC1OC2CC(=O)OC2C2=C1C(=O)c1c(O)cccc1C2=O` (stereo not given), the growth with HCT-15 colon was -76.6% (active); with SNB-75 CNS, -100% (active); with PC-3 prostate, -35.3% (active); in the experiment with SK-MEL-5 melanoma, -100% (active); in the experiment on UACC-62 melanoma it was -89.4% (active); in the experiment on LOX IMVI melanoma, -91.6% (active). The growth in the experiment with SK-MEL-28 melanoma is -93.5% (active).
As to `CC1OC(OC2C(OC3CCC4(C)C(CCC5(C)C4CC=C4C6CC(C)(C)CCC6(CO)C(O)CC45C)C3(C)C)OC(C(=O)O)C(OC3OC(COC4OC(CO)C(O)C(O)C4O)C(O)C(O)C3O)C2O)C(O)C(O)C1O` (stereo not given), the growth in the experiment on HCT-15 colon is -47.8% (active); in the experiment with SNB-75 CNS, -84.1% (active); with SNB-19 CNS it was -87.6% (active); in the experiment on U251 CNS, -80.4% (active); in the experiment with PC-3 prostate, -74.3% (active); in the experiment with SK-MEL-5 melanoma it was -94.3% (active). The growth with UACC-62 melanoma was -69.7% (active); in the experiment with LOX IMVI melanoma, -69.9% (active); with SK-MEL-28 melanoma, -79% (active).
Take `Cc1ccc2nc(-[n+]3cc4ccccc4cc3C)ccc2c1`: the growth in the experiment with HCT-15 colon is 104%; in the experiment on SNB-75 CNS, 34.5%; with SNB-19 CNS, 27.2%; in the experiment on PC-3 prostate, 17.5%; in the experiment with SK-MEL-5 melanoma, -27.5% (active); in the experiment with UACC-62 melanoma, 30.7%. Moreover, the figures for the growth in the experiment on LOX IMVI melanoma and in the experiment with SK-MEL-28 melanoma were 46.6% and 43.1%, respectively.
For the compound `N[C@H](C(=O)O)[C@@H]1CC(Cl)=NO1`, the growth in the experiment on HCT-15 colon was 15.9% [20 µM]; in the experiment with SNB-75 CNS, 27.3% [20 µM]; with SNB-19 CNS, 30.6% [20 µM]; in the experiment with PC-3 prostate, 31% [20 µM]; with SK-MEL-5 melanoma, 11.4% [20 µM]; with UACC-62 melanoma, 22.4% [20 µM]. Moreover, the growth with LOX IMVI melanoma is 13.2% [20 µM]; in the experiment on SK-MEL-28 melanoma, 34.7% [20 µM].
Consider `CCCCCCCCCCCCCCNCc1ccccc1`, for which the growth was 45.6% in the experiment on HCT-15 colon; 82.7% with SNB-75 CNS; 85.6% with SNB-19 CNS; 81.7% in the experiment with PC-3 prostate; 62.4% in the experiment on SK-MEL-5 melanoma; 99.1% with UACC-62 melanoma. The growth in the experiment on LOX IMVI melanoma is 53.3%; in the experiment on SK-MEL-28 melanoma, 82.4%.
As for `N#Cc1ccc([N+](=O)[O-])o1`, the growth was 104% in the experiment with HCT-15 colon; 109% with SNB-75 CNS; 101% in the experiment on SNB-19 CNS; 90% in the experiment on U251 CNS; 93.3% in the experiment with PC-3 prostate; 96.8% in the experiment on SK-MEL-5 melanoma. The growth in the experiment on UACC-62 melanoma was 95.4%; with SK-MEL-28 melanoma, 106%.
Regarding `CCCCCCCCCCCCCCCC[N+](C)(CCO)Cc1cnc[nH]1` (stereo not given), the growth in the experiment with HCT-15 colon was 23.5%; with SNB-75 CNS, -86.6% (active); with U251 CNS, -86.5% (active); with PC-3 prostate it was -37.5% (active); with SK-MEL-5 melanoma, -99.8% (active); with UACC-62 melanoma it was -76.4% (active). Moreover, the results for the growth with LOX IMVI melanoma and with SK-MEL-28 melanoma were -79% (active) and -43.2% (active), respectively.
`N#CSCc1c(Cl)cccc1Cl`: the growth in the experiment with HCT-15 colon was 14.6%; with SNB-75 CNS it was 96.4%; in the experiment with SNB-19 CNS, 90.2%; with PC-3 prostate, 76.2%; with SK-MEL-5 melanoma, 87.5%; with UACC-62 melanoma, 88.5%. Moreover, the growth in the experiment on SK-MEL-28 melanoma is 56.2%.
Take `CCN(CC)CC(C)(C)C(=O)/C=C/c1ccc(Cl)c(Cl)c1`: the growth was -34% (active) with HCT-15 colon; 30% with SNB-75 CNS; -30.1% (active) with SNB-19 CNS; -45.8% (active) with U251 CNS; -33.8% (active) in the experiment with PC-3 prostate; 0.295% (active) with SK-MEL-5 melanoma. The growth in the experiment on UACC-62 melanoma was -56.2% (active); in the experiment with LOX IMVI melanoma it was -82.4% (active); in the experiment with SK-MEL-28 melanoma, -35.5% (active).
For the compound `O=Nc1ccccc1N=O`, the growth is 51.4% with HCT-15 colon; 46.6% in the experiment with SNB-75 CNS; 83.9% with PC-3 prostate; 87.2% with SK-MEL-5 melanoma; 71.2% with UACC-62 melanoma; 60% with LOX IMVI melanoma. Besides, the growth in the experiment on SK-MEL-28 melanoma is 92.9%.
For the compound `COc1ccccc1OC(=O)Oc1ccccc1OC`, the growth in the experiment with HCT-15 colon is 110% and 95.2%; in the experiment on SNB-75 CNS, 97.8% and 90.8%; with SNB-19 CNS, 104%; with U251 CNS, 111% and 106%; in the experiment on PC-3 prostate, 102% and 81.8%; with SK-MEL-5 melanoma, 100%. In addition, the growth with UACC-62 melanoma was 100% and 96.4%; in the experiment on SK-MEL-28 melanoma, 110% and 106%.
`O=C1N[C@H]2[C@H](CS[C@H]2CCCCC(=O)N(CCP(c2ccccc2)c2ccccc2)CCP(c2ccccc2)c2ccccc2)N1`: the growth is 78.6% in the experiment on HCT-15 colon; 104% with SNB-75 CNS; 75.7% in the experiment on SNB-19 CNS; 50.8% in the experiment with U251 CNS; 71.7% in the experiment with PC-3 prostate; 87.8% in the experiment with SK-MEL-5 melanoma. Moreover, the growth in the experiment on UACC-62 melanoma was 88.3%; in the experiment on LOX IMVI melanoma, 76%; with SK-MEL-28 melanoma, 99.7%.
